# Sampled rows, rich in hits. Any-hit rate of the full collection: about 4.7%.
# GDH-TPI counter: GDH-TPI coupling enzyme inhibitors, primary screen, artefact control for M. tuberculosis FBA inhibitor project, biochemical, absorbance, full deck. GDH-TPI coupled enzyme counterscreen, NADH absorbance. inhibition, % at 4.8 µM. 1.2% of 360,000 active. AID 588335, 2011;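 also: 0% = DMSO wells and 100% = wells lacking the enzyme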
# CCHFV vOTU inh: CCHFV vOTU protease inhibitors, primary screen, biochemical, Pep-AMC substrate, fluorescence. inhibition, % at 11.5 µM. 0.55% of 370,000 active. AID 651958, 2012. Crimean-Congo hemorrhagic fever virus L polyprotein viral ovarian tumor (vOTU) protease …; also: 0% = vehicle wells with enzyme and 100% = no enzyme wells
# FBA Mtb inh: Mtb FBA enzyme inhibitors, primary screen, biochemical, fluorescence, strain H37Rv. Fructose-bisphosphate aldolase (Mycobacterium tuberculosis (strain ATCC 25618 / H37Rv)), …. purified M. tuberculosis FBA, fluorescence read-out. inhibition, % at 1 µM. 2.3% of 360,000 active; in the data active = inhibition above about 27%;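 also: 0% = vehicle and 100% = reference inhibitor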
# Target sequence (P9WQA3 whole entry, looked up): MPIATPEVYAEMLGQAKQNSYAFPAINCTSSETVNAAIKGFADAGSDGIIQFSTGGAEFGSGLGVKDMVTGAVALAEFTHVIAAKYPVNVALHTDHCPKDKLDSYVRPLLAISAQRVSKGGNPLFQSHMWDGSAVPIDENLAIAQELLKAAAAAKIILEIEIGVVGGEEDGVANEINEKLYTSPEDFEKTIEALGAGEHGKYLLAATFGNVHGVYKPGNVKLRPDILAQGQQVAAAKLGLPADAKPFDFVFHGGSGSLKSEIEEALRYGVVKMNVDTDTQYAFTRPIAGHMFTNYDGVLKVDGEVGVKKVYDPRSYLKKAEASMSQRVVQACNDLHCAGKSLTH
# RecA splice inh: Mtb RecA intein splicing inhibitors, primary screen, biochemical, fluorescence, HTS. Protein RecA (Mycobacterium tuberculosis (strain ATCC 25618 / H37Rv)), P9WHJ3. cell-free RecA intein splicing. inhibition, % (test concentration not listed). 0.75% of 290,000 active; in the data active = inhibition above about 30%;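 also: 0% = vehicle wells and 100% = reference inhibitor control wells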
# 3CLpro inhibitor: SARS-CoV 3CLpro protease inhibitors, primary screen, biochemical, quenched FRET | 0.14% of 290,000 active | Replicase polyprotein 1ab (Severe acute respiratory syndrome coronavirus), P0C6X7 | recombinant SARS-CoV 3CLpro, quenched FRET peptide cleavage | AID 1706, 2009 | inhibition, % at 6 µM; in the data active = inhibition above about 12%
# DUSP3 inh: VHR1 phosphatase inhibitors, primary screen, biochemical, absorbance, uHTS. inhibition, % at 13.3 µM. 0.52% of 290,000 active. Dual specificity protein phosphatase 3 (Homo sapiens), P51452. recombinant VHR phosphatase, pNPP absorbance; in the data active = inhibition above about 50%
# Target sequence (P51452 whole entry, looked up): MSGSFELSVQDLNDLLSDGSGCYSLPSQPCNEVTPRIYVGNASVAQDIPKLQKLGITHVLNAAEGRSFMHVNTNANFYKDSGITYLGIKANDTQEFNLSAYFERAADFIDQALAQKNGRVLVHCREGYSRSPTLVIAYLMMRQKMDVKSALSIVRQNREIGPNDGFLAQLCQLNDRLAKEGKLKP
# The depositor's hits bear a star; i = inactive; · = not tested or not shown; + = active, no number. Rule as the data show it, unless noted: active = inhibition above about 30%; inactive = the rest.
SMILES,GDH-TPI counter,CCHFV vOTU inh,FBA Mtb inh,RecA splice inh,3CLpro inhibitor,DUSP3 inh
CS(=O)(=O)Nc1nc2n(n1)C(c1ccccc1)C=C(c1ccc(Br)cc1)N2 (stereo unspecified),5,·,34*,-220,1,17
CC[n+]1c(/C=C(\C)Nc2ccccc2)sc2ccccc21,31*,-3,1,·,5,-1
O=C(/C=C/c1ccco1)Nc1ccccn1,73*,-11,0,-3,4,12
CCOc1cc(-c2ccccc2)nc2c1CN(S(=O)(=O)c1ccc(C)cc1)C(c1cccc(Cl)c1)C2 (stereo unspecified),·,-1,·,·,·,·
C=CCNC(=O)/C(C#N)=C/c1c(N2CC(C)OC(C)C2)nc2ccccn2c1=O (stereo unspecified),4,-43,126*,-241,3,-10
COc1ccc(Nc2oc(-c3cccs3)nc2C#N)cc1,16,11,10,3,-1,33
COc1cc2c(cc1OC)C(C)N(C(=O)CCc1c[nH]c3ccccc13)CC2 (stereo unspecified),-4,-4,0,-3,0,-12
CCC(=O)N1CC2(c3ccccc3)CN(C(=O)CC)CC(c3ccccc3)(C1)C2=O,-9,-6,3,0,0,23
Cc1ccc(C(C)NC(=O)c2ccc3c(c2)OCCO3)cc1C (stereo unspecified),-6,-6,1,·,0,55*
Cc1cnc(C(=O)OCc2nc3ccsc3c(=O)[nH]2)cn1,19,0,4,·,·,·
Cc1cc(S(=O)(=O)ON2C(=O)c3ccccc3C2=O)ccc1F,8,8,37*,1,-1,4
COC(=O)CC1=NN(c2ccc(OC)cc2)C(=O)C1,8,-2,-5,72*,0,12
Nc1nnc(CC(=O)N/N=C/c2ccc(-c3cccc(C(=O)O)c3)o2)s1,46*,24,4,·,1,16
CCOc1cc(/C=C(/C#N)c2nc3ccccc3[nH]2)ccc1OCc1ccc(C(=O)O)o1,22,6,2,-10,4,24
CCCCN(C)C(=O)CSc1nnc(-c2cc(OC)c(OC)c(OC)c2)o1,·,14,·,·,·,·
CCc1ccc(C2C(C#N)=C(N)SC(N)=C2C#N)cc1,31*,-2,7,-7,3,2
O=C(N/N=C/c1cc([N+](=O)[O-])ccc1N1CCNCC1)c1ccc([N+](=O)[O-])cc1,26,8,1,1,-5,52*
Cc1ccc(-n2c(O)c(C=Nc3ccccc3-c3n[nH]c(=S)[nH]c3=O)c3ccccc3c2=O)cc1C,14,9,5,8,-2,8
Cc1cc2c(nc1C)CCCN2S(=O)(=O)c1c(C)noc1C,·,5,·,·,·,·
N#Cc1c(N)c(C#N)c(-c2ccc3c(c2)OCO3)c2c1CCCC2,41*,-6,7,3,·,8
CCCCOc1ccc(C(=O)n2ccc3ccc(-c4ccc5ccn(Cc6ccccc6)c5c4)cc32)cc1,·,-4,·,·,·,·
Cc1cc(C)nc(NC(=O)/C=C/c2cccs2)c1,47*,20,-4,·,2,40
C=CCNC(=O)CN(C(=O)Cc1cccc(OC(F)(F)F)c1)c1cccc(Br)c1,·,14,·,·,·,·
CC(=O)c1sc(=S)n(-c2ccc(Cl)cc2)c1C,11,-2,0,-2,3,30
CC[N+](C)(C)CC/C=C1/c2ccccc2Sc2ccc(Cl)cc21,5,-1,1,14,2,9
SMILES,GDH-TPI counter,CCHFV vOTU inh,FBA Mtb inh,RecA splice inh,3CLpro inhibitor,DUSP3 inh
COC(=O)c1ccc(N2CCCCC2)c(NC(=O)c2ccco2)c1,5,4,-2,-1,3,-5
O=c1[nH]c(=S)n(Cc2ccco2)c(O)c1C=NCc1cccs1,34*,20,4,1,2,-23
O=C(/C=C/c1ccco1)Nc1scc(-c2ccccc2)c1C(=O)O,66*,2,2,2,-4,33
O=C(Nc1ccc(Oc2ccccc2)cc1)c1csc([C@H]2C[C@H](O)[C@@H](CO)O2)n1,-3,2,-1,·,·,·
O=C(O)COc1ccc2c3c(c(=O)oc2c1)CCCC3,6,-3,0,-3,-1,29
O=C(Nc1ccccc1F)Nc1ccccc1OC(F)F,4,-1,-1,1,2,56*
COCc1cc(C)n(CC(=O)Nc2ccc3c(c2)OCO3)c(=O)c1C#N,32*,5,0,-5,-5,40
Cc1ccc(-c2cc(-c3nnc(SCC(=O)N4c5ccccc5Sc5ccccc54)n3N)[nH]n2)cc1,·,-4,·,·,·,·
CN=CC1=C(O)c2ccccc2C1=O,35*,18,2,-2,4,17
COc1ccc(N2CCN(c3cncc(C)n3)CC2)cc1,9,-9,7,·,·,·
COCCNC(=O)/C(C#N)=C/c1ccc(OCc2ccccc2)cc1,17,-6,-1,2,1,10
CC(=O)c1sc2nc(-c3cccs3)ccc2c1N,19,-5,17,-29,1,-14
c1ccc2nc3c(nc2c1)c1ccccc1n3CCN1CCOCC1,15,-8,-1,1,-5,28
CCCOc1ccccc1C1C(C(=O)OC)=CN(C(C)C)C=C1C(=O)OC,13,-143,165*,i,0,-8
C/C(=N\NC(=O)c1ccccc1)c1c(O)n(C2CCCCC2)c(=O)[nH]c1=O,38*,5,-1,-1,2,-9
CC(=O)Nc1ccc(NC(=S)NC(=O)C2CCCC2)cc1,7,-5,-2,-7,1,60*
CCOc1cc(/C=N\NC(=O)c2ccc(C)nc2)cc([N+](=O)[O-])c1O,49*,25,-10,1,2,12
CC(C)NC(=O)NC(=O)CSc1nnc(-c2c[nH]c3ccccc23)o1,-3,9,6,-2,6,-2
CCSc1nc2ccccc2c(=O)n1Cc1ccc(F)cc1,-2,-3,1,4,4,7
CCc1cc(=O)oc2c3c(cc(OCC(=O)NCCCC(=O)O)c12)OC(C)(C)CC3,11,-233,+,-1,1,21
CCN1C(=O)/C(=C\N(C)C)NC1=S,34*,-1,-4,0,5,2

# High-throughput results as filed in PubChem.
